# Measured values from PubChem BioAssay.
# Active and inactive are the calls of the source. Unless noted, how the calls were made is not given here.
# Assays:
# [1] = anti-His antibody binders, primary screen, artefact control for SMM control protein annotation, biochemical, small-molecule microarray, 635 nm fluorescence (AID 1128); details: anti-His Alexa647 antibody binding, higher = more signal;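 further: score merges feature fluorescence with signal-to-noise for each printed compound spot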
# [2] = tested on: Human papillomavirus type 1a E7 protein (residues 1-88); experiment: HPV1a E7 small-molecule binders, primary screen, biochemical, small-molecule microarray, residues 1-88, 635 nm (AID 1129); details: small-molecule microarray binding, fluorescence 635 nm; higher = more signal
# [3] = molecular target: Focal adhesion kinase 1 (Homo sapiens) (UniProt Q05397); experiment: small-molecule microarray binders of FAK, primary screen, biochemical, 635/667 nm fluorescence, BSA, DTT (AID 1130); details: PTK2 binding, 635 nm fluorescence, higher = more signal;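 further: composite of spot emission at 667 nm and signal to noise over triplicate slides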
# Sequence of Focal adhesion kinase 1 (Homo sapiens) (Q05397 whole entry, looked up): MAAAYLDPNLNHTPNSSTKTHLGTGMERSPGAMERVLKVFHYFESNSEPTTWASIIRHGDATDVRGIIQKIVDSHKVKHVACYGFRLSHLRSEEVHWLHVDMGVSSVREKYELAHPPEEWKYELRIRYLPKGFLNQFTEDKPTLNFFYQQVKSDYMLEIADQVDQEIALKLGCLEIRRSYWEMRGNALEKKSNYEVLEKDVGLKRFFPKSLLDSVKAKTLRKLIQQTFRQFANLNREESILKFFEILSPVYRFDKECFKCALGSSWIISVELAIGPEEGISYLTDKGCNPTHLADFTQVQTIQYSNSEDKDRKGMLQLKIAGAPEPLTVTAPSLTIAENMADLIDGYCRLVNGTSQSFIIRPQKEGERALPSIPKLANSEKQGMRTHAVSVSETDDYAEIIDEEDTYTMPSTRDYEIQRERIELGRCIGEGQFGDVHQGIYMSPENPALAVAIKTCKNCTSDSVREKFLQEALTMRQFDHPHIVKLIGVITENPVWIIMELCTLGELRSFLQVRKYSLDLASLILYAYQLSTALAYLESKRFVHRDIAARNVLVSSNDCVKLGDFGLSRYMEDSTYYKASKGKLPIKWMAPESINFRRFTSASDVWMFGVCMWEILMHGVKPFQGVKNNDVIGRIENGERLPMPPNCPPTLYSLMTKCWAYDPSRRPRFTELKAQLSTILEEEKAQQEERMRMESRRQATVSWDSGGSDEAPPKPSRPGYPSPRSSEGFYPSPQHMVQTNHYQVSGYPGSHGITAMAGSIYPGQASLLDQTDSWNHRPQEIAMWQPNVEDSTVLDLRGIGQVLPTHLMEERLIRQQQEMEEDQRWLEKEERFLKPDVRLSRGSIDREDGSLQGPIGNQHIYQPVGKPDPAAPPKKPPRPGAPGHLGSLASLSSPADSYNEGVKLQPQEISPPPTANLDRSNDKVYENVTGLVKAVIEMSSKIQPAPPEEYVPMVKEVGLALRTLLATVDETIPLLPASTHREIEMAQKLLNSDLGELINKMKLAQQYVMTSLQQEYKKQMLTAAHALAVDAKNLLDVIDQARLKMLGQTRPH
# [4] = tested on: Fibrinogen (Alexa647-labelled); experiment: fibrinogen binders on compound microarrays, profiling panel, artefact control for SMM control-protein annotation, biochemical, small-molecule microarray, 635/667 nm fluorescence (AID 1131); details: fibrinogen-A647 binding fluorescence, higher = more signal;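 further: z-score merges 667 nm fluorescence with per-spot signal-to-noise over triplicate slides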
# [5] = molecular target: Follistatin (Homo sapiens) (UniProt P19883); experiment: follistatin binders on small-molecule microarrays, primary screen, biochemical, small-molecule microarray, 635/667 nm fluorescence (AID 1132); details: FST binding, 635 nm fluorescence, higher = more signal
# Sequence of Follistatin (Homo sapiens) (P19883 whole entry, looked up): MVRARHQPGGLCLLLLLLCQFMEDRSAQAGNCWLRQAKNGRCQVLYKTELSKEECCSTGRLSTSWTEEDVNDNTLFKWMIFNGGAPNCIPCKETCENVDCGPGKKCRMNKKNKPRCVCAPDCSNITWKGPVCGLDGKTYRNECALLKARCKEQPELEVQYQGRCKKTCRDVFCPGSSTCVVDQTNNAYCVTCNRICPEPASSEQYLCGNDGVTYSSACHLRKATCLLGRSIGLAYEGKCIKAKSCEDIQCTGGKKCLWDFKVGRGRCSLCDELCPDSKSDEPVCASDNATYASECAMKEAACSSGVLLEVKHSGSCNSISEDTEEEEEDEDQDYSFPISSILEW
# [6] = molecular target: Fibroblast growth factor 2 (Homo sapiens) (UniProt P09038); experiment: FGF2 binders on small-molecule microarrays, primary screen, biochemical, small-molecule microarray, 635/667 nm fluorescence (AID 1133); details: small-molecule microarray binding, FGF2, fluorescence 635/667; higher = more signal
# Sequence of Fibroblast growth factor 2 (Homo sapiens) (P09038 whole entry, looked up): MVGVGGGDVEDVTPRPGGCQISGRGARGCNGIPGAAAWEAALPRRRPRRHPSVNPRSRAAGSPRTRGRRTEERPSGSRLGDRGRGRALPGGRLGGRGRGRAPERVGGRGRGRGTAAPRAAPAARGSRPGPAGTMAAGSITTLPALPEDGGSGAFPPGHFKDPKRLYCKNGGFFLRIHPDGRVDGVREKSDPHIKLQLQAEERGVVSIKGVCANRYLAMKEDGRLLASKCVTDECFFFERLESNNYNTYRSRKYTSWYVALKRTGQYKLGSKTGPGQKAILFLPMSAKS
# [7] = mitochondrial membrane potential change in A549 cells, profiling panel, cell-based, JC-1 fluorescence, basal, 24 h, 100 nL (AID 1138); details: higher = more signal;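 further: A549 lung adenocarcinoma cells under basal conditions with no added stimulus; test concentration not given here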
# Lefty1 = Lefty1 binders on small-molecule microarrays, primary screen, biochemical, small-molecule microarray, 635/667 nm fluorescence (AID 1139); details: small-molecule microarray binding, fluorescence 635/667; higher = more signal
# [8] = tested on: wheat germ agglutinin (Triticum aestivum), Alexa647-labelled; experiment: wheat germ agglutinin binders on compound microarrays, profiling panel, artefact control for SMM control-protein annotation, biochemical, small-molecule microarray, 635/667 nm fluorescence (AID 1140); details: WGA-A647 binding, 635 nm fluorescence, higher = more signal;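 further: score merges 667 nm feature emission with signal to noise over triplicate slides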
# [9] = molecular target: Luciferin 4-monooxygenase (Photinus pyralis) (UniProt P08659); experiment: firefly luciferase enzyme inhibitors, primary screen, biochemical, luminescence, purified enzyme, 2006 set (AID 1141); details: SteadyGlo luminescence, 30 min, higher = more signal, called active from +8 up or from −8 down;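 further: cell-free assay with purified firefly luciferase at 100 ng per well in PBS; test concentration not given here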
# Sequence of Luciferin 4-monooxygenase (Photinus pyralis) (P08659 whole entry, looked up): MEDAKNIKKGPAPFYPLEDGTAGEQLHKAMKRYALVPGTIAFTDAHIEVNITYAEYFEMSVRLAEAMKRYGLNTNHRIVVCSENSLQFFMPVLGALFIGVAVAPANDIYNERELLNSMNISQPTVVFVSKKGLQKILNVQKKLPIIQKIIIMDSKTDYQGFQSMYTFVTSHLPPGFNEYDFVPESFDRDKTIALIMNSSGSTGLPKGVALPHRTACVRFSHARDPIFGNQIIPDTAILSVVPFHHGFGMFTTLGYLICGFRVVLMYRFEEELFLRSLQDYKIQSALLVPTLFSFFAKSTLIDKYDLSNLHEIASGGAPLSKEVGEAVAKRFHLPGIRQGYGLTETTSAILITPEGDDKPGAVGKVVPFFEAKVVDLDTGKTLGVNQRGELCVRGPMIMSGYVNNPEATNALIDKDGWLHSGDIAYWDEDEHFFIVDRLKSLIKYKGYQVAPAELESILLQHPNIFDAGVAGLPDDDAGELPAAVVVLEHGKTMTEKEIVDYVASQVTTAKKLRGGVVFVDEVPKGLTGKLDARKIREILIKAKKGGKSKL
# [10] = tested on: Wnt5a (protein binding on small-molecule microarray); experiment: Wnt5a binders on small-molecule microarray, primary screen, biophysical, 635/667 nm fluorescence (AID 1142); details: 635 nm fluorescence, higher = more signal;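 further: fluorescence read at 667 nm with signal to noise per printed feature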
# [11] = cell viability in Huh7 cells, primary screen, cytotoxicity control for HCV replication inhibitor project, CellTiter-Glo luminescence, basal, 48 h (AID 1143); details: Huh7 HCV replicon, higher = more signal, called active from +8 up or from −8 down;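 further: Huh7 hepatoma cells carrying a hepatitis C replication reporter with no stimulus; test concentration not given here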
# [12] = P. aeruginosa biofilm formation inhibitors, primary screen, PAO1 strain, BacTiter-Glo luminescence, LB-PBS (AID 1144); details: 12 h, higher = more signal
# [13] = CREB reporter modulators without forskolin, primary screen, cell-based, PC12, CRE-LacZ reporter, unstimulated (AID 1145); details: no forskolin, luminescence, 4.5 h, higher = more signal, called active from +8 up or from −8 down
# [14] = CREB reporter modulators under forskolin, primary screen, cell-based, PC12, CRE-LacZ reporter, forskolin-stimulated (AID 1146); details: luminescence, 4.5 h, higher = more signal, called active from +8 up or from −8 down;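 further: PC12 cells with 6xCRE LacZ reporter stimulated by forskolin 10 µM; beta-galactosidase reporter signal reflecting CREB driven transcription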
# [15] = molecular target: Streptavidin (Streptomyces avidinii) (UniProt P22629); experiment: streptavidin binders on small-molecule microarray, primary screen, artefact control for SMM compound annotation, biophysical, 635/667 nm fluorescence (AID 1147); details: streptavidin binding, higher = more signal;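 further: signal reflects streptavidin binding to arrayed compounds as a control protein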
# Sequence of Streptavidin (Streptomyces avidinii) (P22629 whole entry, looked up): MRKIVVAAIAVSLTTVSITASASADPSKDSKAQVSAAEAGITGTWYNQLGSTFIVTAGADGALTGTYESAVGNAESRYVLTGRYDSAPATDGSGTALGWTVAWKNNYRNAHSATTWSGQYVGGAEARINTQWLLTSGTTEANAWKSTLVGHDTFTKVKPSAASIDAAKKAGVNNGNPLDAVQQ
# [16] = small-molecule binders of probe aInhba, primary screen, biochemical, small-molecule microarray, 635/667 nm fluorescence (AID 1148); details: higher = more signal;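 further: score merges 667nm spot fluorescence with signal-to-noise for antibody binding to printed compounds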
# Torsin-1A (Homo sapiens) [17] = molecular target: Torsin-1A (Homo sapiens) (UniProt O14656); experiment: torsin A binders from cell lysate, primary screen, small-molecule microarray, wild-type, 635/667 nm (AID 1149); details: COS7 hTOR1A-WT lysate, 635 nm fluorescence, higher = more signal
# Sequence of Torsin-1A (Homo sapiens) (O14656 whole entry, looked up): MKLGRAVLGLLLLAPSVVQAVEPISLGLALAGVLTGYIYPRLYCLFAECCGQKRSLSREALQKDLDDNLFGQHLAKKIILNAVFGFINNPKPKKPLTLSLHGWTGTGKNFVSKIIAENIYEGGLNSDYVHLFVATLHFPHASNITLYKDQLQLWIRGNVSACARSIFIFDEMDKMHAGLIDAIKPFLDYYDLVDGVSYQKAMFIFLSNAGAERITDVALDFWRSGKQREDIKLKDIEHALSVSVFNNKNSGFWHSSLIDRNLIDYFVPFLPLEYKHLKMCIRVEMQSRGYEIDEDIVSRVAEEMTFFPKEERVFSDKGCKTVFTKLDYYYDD
# Torsin-1A (Homo sapiens) [18] = molecular target: Torsin-1A (Homo sapiens) (UniProt O14656); experiment: small-molecule binders of mutant TOR1A in lysate, primary screen, cell lysate, small-molecule microarray, COS7 lysate, 635/667 nm fluorescence (AID 1150); details: COS7 hTOR1A mutant lysate, 635 nm fluorescence, higher = more signal;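 further: score pools 667 nm emission and signal to noise measuring lysate protein binding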
# [19] = tested on: Sonic hedgehog protein (Shh); experiment: small-molecule binders of Shh protein, primary screen, biochemical, small-molecule microarray, 635/667 nm fluorescence (AID 1151); details: small-molecule microarray binding, 635 nm fluorescence; higher = more signal;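 further: Shh protein binding to compounds spotted on small-molecule microarray slides; score combines spot fluorescence intensity with signal-to-noise across triplicate slides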
SMILES,composite z-score [1],composite z-score [2],composite z-score [3],composite z-score [4],composite z-score [5],composite z-score [6],z-score [7],composite z-score (Lefty1),composite z-score [8],z-score [9],composite z-score [10],z-score [11],z-score [12],z-score [13],z-score [14],composite z-score [15],composite z-score [16],composite z-score (Torsin-1A (Homo sapiens) [17]),composite z-score (Torsin-1A (Homo sapiens) [18]),composite z-score [19]
CC(C)(C)OC(=O)CC[C@]1(C(=O)N2CCOCC2)N=C(c2ccc(OCCCO)cc2)O[C@H]1c1ccccc1,1.9,0.645,0.407,0.886,0.825,0.858,2.23,0.398,0.298,-1.99 (inactive),0.959,-1.37 (inactive),0.838 (inactive),-0.114 (inactive),1.06 (inactive),2.02,-0.152,-0.0284,0.618,-0.733
Cc1ccc(S[C@]2(C(=O)NCc3ccccc3)CC(=O)N(C(C)C)[C@@H]2c2ccc(CO)cc2I)cc1,0.257,-0.0754,-0.19,-0.956,-0.289,-1.04,-0.224,-1.17,-0.0961,0.667 (inactive),0.292,-1.11 (inactive),0.201 (inactive),0.208 (inactive),1.95 (inactive),-0.505,0.0028,-0.0397,-0.609,-1.37
COCCOC(=O)N1C(=O)[C@@]2(c3ccccc31)[C@H](C(=O)N1CCN(c3ncccn3)CC1)[C@H]1C(=O)O[C@H](c3ccccc3)[C@H](c3ccccc3)N1[C@@H]2c1ccc(OCCO)cc1,2.77,1.21,2.12,0.967,1.23,0.891,-0.587,0.612,0.965,-1.3 (inactive),0.561,-1.12 (inactive),-0.236 (inactive),1.3 (inactive),-0.599 (inactive),1.19,0.336,0.281,0.59,1.82
C=C(/C=C/CNS(=O)(=O)c1ccc(C)cc1)[C@H](O)[C@H]1CCCN1S(=O)(=O)c1ccccc1[N+](=O)[O-],-0.394,0.237,0.0627,0.53,0.933,0.891,0.381,0.887,0.299,-0.83 (inactive),0.118,-1.58 (inactive),1.01 (inactive),6.84 (inactive),-1.17 (inactive),0.337,-0.0791,0.361,0.388,0.758
COc1ccc([Si](C)(C)[C@H]2[C@H](CC(=O)N3Cc4ccccc4C[C@H]3CO)O[C@@]3(C(=O)N(Cc4cccc(N5CCCCC5=O)c4)c4ccccc43)[C@@H]2C)cc1,1.57,0.307,0.566,0.378,1.3,1.58,0.925,1.53,0.292,-0.0418 (inactive),0.329,-3.48 (inactive),-0.185 (inactive),2.21 (inactive),0.114 (inactive),-0.0717,0.0422,0.849,0.431,2.15
